Molecules are shown by their SMILES. The whole screen tested about 2,100 compounds, of which about 670 (32%) were called active. Not shown: some 50% with an inconclusive outcome. Calls come from the whole dose curve; as a rule, active = well fitted inhibition curve with a large enough effect; inconclusive = small, poorly fitted or top-dose-only effect; inactive = no such curve, though single readings can be large or run the other way. The list shows a part of the results.
% is set by controls: 0 for no effect and ±100 for the full control effect; potency is the fitted concentration of half-maximal effect.

This experiment can be described thus: CMV-Luciferase Counterscreen for Inhibitors of ATXN expression. Note: nearly all actives have a fitted effect of over 55% in size. The conditions noted are these: HEK-293 CMV-luciferase reporter, luminescence, 24 h; series mostly up to 57.5 µM; activity change, negative = inhibition: at the top concentration. The text has this:
PI: Daniel Scoles Ph.D. University of Utah School of Medicine, Salt Lake City, Utah MLPCN Grant: NS073009 Spinocerebellar ataxia type 2 (SCA2) is a multisystem neurodegenerative disease caused by a dominantly acting mutation leading to expansion of a polyQ domain in the ataxin-2 protein (ATXN2). SCA2 patients develop progressive ataxia and later lose function in other neuronal systems. Prominent parkinsonian signs develop in some patients. Like many neurodegenerative disorders, no symptomatic or disease-modifying treatments are known. The primary objective of the proposed research is to identify compounds inhibiting ATXN2 expression and to test them for efficacy in SCA2 mouse models. We have developed a cell-based assay paired with an in vivo mouse model using identical luciferase expression constructs. This approach takes advantage of an ATXN2-luciferase transgene, with the luciferase gene flanked by the upstream and downstream portions of the ATXN2 gene. Here we describe a 5-7 dose quantitative high thoroughput screen (qHTS) for compounds lowering ATXN2 expression. We screened the NIH Molecular Libraries Small Molecule Repository (MLSMR) and NCGC's mechanistically annotated (MIPE) and drug repurposing (NPC) collections of compounds for lowering expression of an ATXN2-luciferase reporter in HEK-293 cells. The assay is a multiplexed cell viability assay to ensure target reduction in the absence of cytotoxicity. Secondary qHTS assays included a CMV-luciferase reporter expressed in HEK-293 cells as well as a biochemical assay using recombinant luciferase to detect inhibitors of the reporter enzyme. Compounds that inhibit ATXN2 expression but is not cytotoxic were selected for confirmatory and secondary screens.
PROTOCOL TABLE (as described by Inglese J, Shamu CE and Guy RK. 2007) SEQUENCE No. (e.g., 1, 2, 3, etc.); PARAMETER (e.g., Cells, Incubation, Reagent, etc.); VALUE; DESCRIPTION. 1; Cells; 4 uL; white, solid bottom, 1536-well Greiner assay plate. 2; Incubation; 2 hr; 37 degree C in 5% humidified CO2. 3; Compounds; 23 nL; Kalypsis pintool (Wako USA) equipped with a 1536-well pin head. 4; Incubation; 24 hr; 37 degree C in 5% humidfified CO2. 5; Reagent; 1 uL; Gly-Phe-7-Amino-4-trifluoromethylcoumarin. 6; Incubation; 30 min; 37 degree C in 5% humidfified CO2. 7; Detection; Fluorescence; Viewlux plate reader (PerkinElmer). 8; Reagent; 3 uL; SteadyGlo luciferase solution (Promega). 9; Incubation; 5 min; room temperature. 10; Detection; Luminescence; ViewLux plate reader (PerkinElmer). NOTES (numbers refer to Sequence numbers above) 1. HEK-293 cells expressing CMV-luciferase reporter (designated as SC cells) were suspended in phenol-red free DMEM and dispensed in assay plates using a Multidrop Combi dispenser (Thermo Fisher Scientific). 2. Assay plates were incubated. Evaporation was prevented by covering assay plates with metal lids containing holes to allow gas diffusion. 3. Compounds were added in a dose response manner with the final concentrations of 57, 11.4, 2.28, 0.46, 0.091, 0.018, 0.0037 uM. Vehicle-only plates, with DMSO being pin-transferred to columns 5-48, were inserted uniformly at the beginning and the end of each library to monitor and record any shifts in assay performance. 5. 125 uM Gly-Phe-7-Amino-4-trifluoromethylcoumarin (MP Biomedicals) working concentration was used at a final concentration of 25 uM. 7. To assess cell viability; the assay plates were read using the ViewLux high-throughput CCD imager (PerkinElmer), wherein single end-point fluorescence measurement was acquired (excitation 405/10; emission 540/25 nm). 8. Detection reagent SteadyGlo Luciferase (Promega) was added to the assay plate. 10. Luminescence is then measured on the ViewLux imager equipped with a clear emission filter using a 2 sec exposure. […]
(In general: The purpose of a counterscreen is to sort out artefacts and off-target activity.)
With `COC1C(O)C(C)OC(OC2C(Oc3cccc4c(O)c5c(=O)oc6ccc(C)c7c(=O)oc(c34)c5c67)OC(C)C(O)C2O)C1O` (stereo unspecified), the activity change, negative = inhibition is -15.7% [at 11.4 µM] (inactive).
Regarding `COc1cc2c(cc1OC)C1C(=O)c3ccc4c(c3OC1CO2)CC(C(C)C)O4` (stereo unspecified), the Potency is 794 nM (active).
Same read-out and setting: under `CC[C@@]1(O)C(=O)OCc2c1cc1n(c2=O)Cc2cc3c(NC(=O)CN)cccc3nc2-1` stands 56.2 nM (active); under `CCC(C)(O)C(=O)OC1C(=O)OC2CC3C(C)=CC(=O)C(O)C3(C)C3C4(O)OCC23C1C(C)C4O` (stereo unspecified), 316 nM (active).
Turning to `O=C1NC2C(=CC(O)C(O)C2O)c2cc3c(cc21)OCO3` (stereo unspecified), the Potency was 251 nM (active).
On the same count and under the same terms, under `CCC(C)OC(=O)c1c(N)n(Cc2cccs2)c2nc3ccccc3nc12` (stereo unspecified) stands 17800 nM (active).
As for `CC(=O)OC1(C)CC(C)C(=O)C(C(O)CC2CC(=O)NC(=O)C2)C1` (stereo unspecified), the Potency is 126 nM (active).
Take `O=c1[nH]c2ccccc2n1C1CCN(C(CCc2ccccc2)c2nnnn2C2CCCC2)CC1` (stereo unspecified): the Potency was 14100 nM (active).
In the case of `CCC1(OC(=O)CN)C(=O)OCc2c1cc1n(c2=O)Cc2cc3ccccc3nc2-1` (stereo unspecified), the activity change, negative = inhibition is -43.6% [at 11.4 µM] (inactive).
In the case of `C[C@H]1CCC[C@@H](O)CCC/C=C/c2cc(O)cc(O)c2C(=O)O1`, the activity change, negative = inhibition was -23.1% [at 11.4 µM] (inactive).
As to `CCC1CN2CCc3cc(OC)c(OC)cc3C2CC1CC1NCCc2c1[nH]c1ccc(O)cc21` (stereo unspecified), the Potency was 89.1 nM (active).
As to `CC(C)CCn1c(N)c(C(=O)NCc2cccs2)c2nc3ccccc3nc21`, the Potency was 14100 nM (active).
Turning to `CC(C)(C)n1nnnc1C(CCc1ccccc1)N1CCC(n2c(=O)[nH]c3ccccc32)CC1` (stereo unspecified), the Potency is 20000 nM (active).
Consider `COC1C(O)C(C)OC(OC2CCC3(C)C(CCC4C3C(O)CC3(C)C(C5=CC(=O)OC5)CCC43O)C2)C1O` (stereo unspecified), for which the “activity change, negative = inhibition” value is -8.96% (inactive).
Still for that read-out and setting: to `CCn1c(O)c(/C=N/NC(=O)c2ccccc2)c(=O)n(CC)c1=S` belongs -28.6% (inactive); to `CC12CCC3C(CCC4(O)CC(O)CCC34C=NO)C1(O)CCC2C1=COC(=O)C1` (stereo unspecified), -13.2% (inactive).
Regarding `C[C@@H]1O[C@@H](O[C@@H]2C=C3CC[C@@H]4C(CC[C@]5(C)[C@@H](c6ccc(=O)oc6)CC[C@]45O)[C@@]3(C)CC2)[C@H](O)[C@H](O)[C@H]1O` (stereo partly specified), the “activity change, negative = inhibition” value is -13.5% (inactive).
As to `O=C(CSC1c2ccccc2-c2ccccc21)N/N=C/c1ccccc1O`, the Potency was 3160 nM (active).
In the case of `C[C@@H]1C[C@@H]([C@H](O)CC2CC(=O)NC(=O)C2)C(=O)[C@@H](C)C1`, the Potency is 2820 nM (active).
For `C[C@H]1CCC[C@H](O)CCCCCc2cc(O)cc(O)c2C(=O)O1`, the activity change, negative = inhibition was 13.6% [at 11.4 µM] (inactive).
Regarding `Cc1c2ccncc2c(C)c2c1[nH]c1ccccc12`, the Potency is 5010 nM (active).
For the compound `CCCCN=C[C@]12CCC(O)CC1(O)CCC1[C@@H]2CC[C@]2(C)[C@H](C3C=CC(=O)O3)CCC12O` (stereo partly specified), the “activity change, negative = inhibition” value was 12.4% (inactive).
For `C[C@H]1C[C@@H](C)C(=O)[C@@H]([C@H](O)CC2CC(=O)NC(=O)C2)C1`, the Potency was 282 nM (active).
For `CC(=O)O[C@H]1[C@H]2O[C@]23[C@@H]2CC[C@]4(O)C[C@@H](O)CC[C@]4(C)C2CC[C@]3(C)[C@H]1c1ccc(=O)oc1` (stereo partly specified), the activity change, negative = inhibition is -18.3% [at 11.4 µM] (inactive).
On to `CC(=O)OC1CC2(O)C3CCC4CC(O)CCC4(C)C3CCC2(C)C1C1=CC(=O)OC1` (stereo unspecified), for which the “activity change, negative = inhibition” value was -13.9% (inactive).
For `O=[N+]([O-])c1ccc(C(c2ccc([N+](=O)[O-])cc2)c2ccc([N+](=O)[O-])cc2)cc1`, the Potency is 17800 nM (active).
As for `COc1ccc(N=Cc2c(O)n(-c3ccc(C)cc3)c(=O)[nH]c2=O)cc1`, the “activity change, negative = inhibition” value was -14.8% (inactive).
On to `Clc1ccc2[nH]c3c(c2c1)CCNC3`, for which the activity change, negative = inhibition is -18.6% [at 11.4 µM] (inactive).
Same read-out and setting: to `NC(Cc1ccc(F)cc1)c1csc(Nc2ccccn2)n1` (stereo unspecified) belongs -4.04% (inactive).
Regarding `CC1CC(C)CC(C)C(O)C(C#N)=CC=CCC(C2CCCC2C(=O)O)OC(=O)CC(O)C(C)C1` (stereo unspecified), the Potency is 316 nM (active).
Regarding `Cc1ccc(N2C(=O)NC(=O)/C(=C/C=C/c3ccco3)C2=O)cc1`, the activity change, negative = inhibition is 82.1% [at 11.4 µM] (inactive).

The record behind these values is PubChem BioAssay AID1745847 (National Center for Advancing Translational Sciences (NCATS), 2022).
